Source: PubChem BioAssay (NCI)
About 83,000 compounds went through this panel and 20% of them were active in at least one assay; those are over-represented in the sample as a whole.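 How to read the values: 0–100, growth inhibition (40 = 60% inhibited); 0, no net growth; -100 to 0, cell death (-40 = 40% of starting cells died; -100 = all dead).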 Unmarked numbers belong to inactive results. Calls of active or inactive are those of the source. Rule for the calls: active = growth percent below 10; inactive = the rest.

Each compound was assayed on UACC-62 melanoma (assay: NCI-60 one-dose screen, 48 h (100 = growth as untreated, 0 = no growth, -100 = all killed)). Settings: 10 µM unless noted.
`CNC(=O)c1cc(Oc2ccc(CC(=O)Nc3cc(C(C)(C)C)cn3C)cc2)ccn1` was tested, and the growth was 62.9%.
`COc1ccccc1C(=O)O/N=C(\N)Cc1cccc2ccccc12` showed a growth of 83.3%.
In the case of `COc1cc(/C=C2\CN(C)C/C(=C\c3cc(CN4CCOCC4)c(O)c(OC)c3)C2=O)cc(CN2CCOCC2)c1O`, the growth is reported as 35.8%.
In the case of `O=C1c2ccc3c4c(ccc(c24)C(=O)N1CCCCO)C(=O)N(CCCCO)C3=O`, the growth is reported as 79.6%.
`COc1ccc(-c2cc(=O)c3c(OC)c4ccoc4c(/C=C/C=O)c3o2)cc1` gave a growth of 67.1%.
Work on `COc1ccc2occ(C3=C(c4c[nH]c5ccccc45)C(=O)NC3=O)c2c1` yielded a growth of 37.9%.
`CCCC(=O)CC(C)=O.CCCC(=O)CC(C)=O.[Cu]` gave a growth of 105%.
Compound `O=C(Nc1ccc(N2CCNCC2)cc1)c1[nH]ncc1Nc1cc(C2CC2)ncn1` has a growth of 50%.
`Nc1ccc(-c2nc3cc(Oc4ccc(Oc5ccc6[nH]c(-c7ccc(N)cc7)nc6c5)cc4)ccc3[nH]2)cc1` gave a growth of 58.8%.
`Oc1c(CN2CCN(c3ccccc3F)CC2)cc(Br)c2cccnc12` was tested, and the growth was -42.5% (active).
`CC(=Nc1ccccc1)C1=C(O)C(Cc2ccc(F)cc2)NC1=O` (centres undefined) gave a growth of 23.5%.
`NCCOc1ncccc1/C=C1\c2ccccc2-c2ccc(F)cc21` showed a growth of 34.8%.
Work on `CCOC(=O)C1=C(C)N=c2s/c(=C\c3cc(Cl)ccc3O)c(=O)n2C1c1ccc(OC)cc1` (centres undefined) yielded a growth of 94%.
`CCCCC(O)(c1ccc(Cl)cc1)C(CN1CCOCC1)c1ccc(Cl)cc1` (centres undefined) was tested, and the growth was 31.1%.
